Sampled rows, rich in hits. Any-hit rate of the full collection: about 3.3%.
FXN GAA850 act: FXN promoter activators, primary screen, cell-based, luciferase luminescence, HEK293 lucGAA850. HEK293 lucGAA850 FXN promoter luciferase reporter, 24 h; percent of 10 µM SAHA response. activation, % at 6 µM. 360,000 tested, 0.56% active. AID 540364, 2011;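 active means activation above the average of all compounds screened plus 3 SD, cutoff fixed separately per campaign, cut at about 7.5% in these data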;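 further: 0% = DMSO wells and 100% = 10 µM SAHA wells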
esBAF inh: Bmi1 luciferase reporter increase in mESCs, primary screen, esBAF inhibitor project, mouse ES cells, Bmi1 luciferase knock-in, single point; 350,000 tested, 2% active; 24 h; 100% = twice the neutral-well signal; reporter increase, % at 12.5 µM; AID 602393, 2012; in the data active means activation above about 40%; inconclusive means no clear call, values can overlap the other calls;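 further: 0% = median of the plate's neutral control wells and 100% = double that signal; a rise in the Bmi1 reporter signal indicates esBAF inhibition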
C2C12 statin: suppressors of statin myotoxicity in C2C12 myotubes, primary screen, cell-based, single point, plate reader; C2C12 myotubes + simvastatin, ATP luminescence, 48 h; scaled: DMSO 0, geranylgeraniol control 100; 330,000 tested, 0.78% active; rescue of ATP level, % at 7.49 µM;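 active means mean ATP rescue above about 67%, or every replicate alone reaching that limit, limit read from the data, passing the limit was not always enough; inconclusive means no clear call, values can overlap the other calls; inactive means mean under the limit and some replicate under it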;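 further: myotubes were challenged with 10 µM simvastatin during compound exposure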
Wnt act: Wnt/beta-catenin pathway activators, primary screen, cell-based, plate reader, single point; AID 743398, 2014; activation, % at 9.35 µM; Wnt/beta-catenin reporter cell assay, activator; 300,000 tested, 1.2% active; in the data active means activation above about 30%, passing the limit was not always enough; inconclusive means no clear call, values can overlap the other calls;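 further: 0% = neutral control wells and 100% = positive control wells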
MITF TRPM1 HTS: activators of MITF-driven TRPM1 promoter reporter, primary screen, cell-based, SK-MEL-5, luciferase, single point; SK-MEL-5 TRPM1-promoter luciferase, 24 h; % of positive control, neutral wells = 0; activation, % at 12.5 µM; 300,000 tested, 0.75% active;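 active means mean activation of at least 80% with every replicate also reaching 80%; inconclusive means mean reaches 80% but some replicate falls short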;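 further: 0% = neutral control wells and 100% = parthenolide positive control wells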
The depositor's hits bear a star.

O=C(NCc1cc(F)ccc1F)C1CCC(=O)N(C2CCCCCC2)C1 (stereo not given) was read as FXN GAA850 act 1, esBAF inh 48*, C2C12 statin 6, Wnt act 11 and MITF TRPM1 HTS 49.
Screening CO[C@@H]1CC[C@@H]2CCN(C)C(=O)[C@@H](C)CN(C)C(=O)c3cc(C#N)ccc3OC[C@@H]1O2 returned esBAF inh 0 and C2C12 statin 17.
O=C(Nc1nccs1)c1ccc2c(=O)n3c(nc2c1)CCCCC3 was read as FXN GAA850 act 3, esBAF inh 53*, C2C12 statin -4, Wnt act 15 and MITF TRPM1 HTS 36.
For O=C(CN(Cc1ccccc1C(F)(F)F)C(=O)CNC(=O)c1ccco1)NC1CCCC1 the results were FXN GAA850 act 0, esBAF inh -2, C2C12 statin 113*, Wnt act -10 and MITF TRPM1 HTS -6.
`CCS(=O)(=O)NCC[C@@H]1CC[C@@H](NC(=O)C2CCC2)[C@@H](CO)O1` gave esBAF inh -3 and C2C12 statin 2.
`COCCNC(=O)CN(C(=O)CCC(=O)Nc1ccccn1)c1ccccc1OC` gave FXN GAA850 act 1, esBAF inh 3, C2C12 statin 1 and Wnt act 1.
Screening Cc1cc(/C=C2/C(=O)N(C)C(=S)N2C)c(C)n1C1CC1 returned FXN GAA850 act 5, esBAF inh 10, C2C12 statin -4, Wnt act -1 and MITF TRPM1 HTS 68.
O=C(CSc1ncnc2ccccc12)N1CCNC1=O was read as FXN GAA850 act 2, esBAF inh 42*, C2C12 statin -9, Wnt act 14 and MITF TRPM1 HTS 25.
For COc1ccc(Nc2oc(COc3ccc(Cl)cc3)nc2C#N)cc1 the results were FXN GAA850 act -5, Wnt act -6 and MITF TRPM1 HTS -27.
For O=c1cc(-c2ccccc2)[nH]c2nc3ccccc3n12 the results were FXN GAA850 act -1, esBAF inh -7, C2C12 statin -42, Wnt act 47* and MITF TRPM1 HTS 16.
Screening CC(=O)c1c[nH]c(C(=O)NCC2CCCO2)c1 (stereo not given) returned FXN GAA850 act -1, esBAF inh 1, C2C12 statin -2 and Wnt act -3.
O=C(Oc1ccccc1N1CCOCC1)c1sccc1Br was read as FXN GAA850 act 0, esBAF inh 3, C2C12 statin -9 and Wnt act 45*.
For CCCC#Cc1cnc2c(c1)C(=O)N([C@H](C)CO)C[C@H](C)[C@H](CN(C)C(=O)c1cccc(F)c1)O2 the results were esBAF inh 1 and C2C12 statin 2.
For Cc1cc(F)ccc1-c1cc(C(=O)NC2CCCCC2)[nH]n1 the results were FXN GAA850 act 5, esBAF inh 62*, C2C12 statin -4 and Wnt act 13.
`C(=C\c1nc(-c2ccncc2)no1)/c1ccccc1` gave FXN GAA850 act 3, esBAF inh 20, C2C12 statin -3, Wnt act 40* and MITF TRPM1 HTS 70.
Screening C[C@H](CO)N1C[C@H](C)[C@H](CN(C)Cc2cccc(C(F)(F)F)c2)Oc2ncc(/C=C/c3ccccc3)cc2C1=O returned esBAF inh 3 and C2C12 statin -61.
`c1ccc(-c2csc(Nc3ccc4c(c3)OCCO4)n2)cc1` gave FXN GAA850 act 5, esBAF inh 14, C2C12 statin -34, Wnt act 46* and MITF TRPM1 HTS 23.
`COc1ccc(-c2cn3nc(C)c(C)nc3n2)cc1OC` gave FXN GAA850 act 4, esBAF inh 47*, C2C12 statin -10, Wnt act inconclusive and MITF TRPM1 HTS inconclusive.
`Cn1cnc2c1c(=O)n(Cc1ccccc1)c(=O)n2C` gave FXN GAA850 act 2, esBAF inh 1, C2C12 statin 4 and Wnt act 32*.
For CC1SCC(=NOCc2ccccc2)CS1 (stereo not given) the results were FXN GAA850 act 5 and Wnt act 48*.
`Cc1cc(Cl)ccc1OCC(=O)N1CCCCC1` gave FXN GAA850 act 5, esBAF inh 58*, C2C12 statin -23 and MITF TRPM1 HTS 50.
Screening N/C(=N\OC(=O)COc1ccc(Cl)cc1Br)c1ccncc1 returned FXN GAA850 act 4, Wnt act 45* and MITF TRPM1 HTS 92*.
Screening COc1ccccc1/C=C/C(=O)NC(=S)Nc1ccccn1 returned FXN GAA850 act 4, esBAF inh 31, C2C12 statin 17 and Wnt act 6.
Cc1ccc(-c2noc(CSc3nc(N)cc(N)n3)n2)cc1 was read as FXN GAA850 act -1.
For O=C(COc1cccc(Oc2ccccc2)c1)Nc1ncccn1 the results were FXN GAA850 act -1, esBAF inh -4, C2C12 statin 107* and MITF TRPM1 HTS 4.
For CC(=O)N[C@@H]1CC[C@H](CCNC(=O)C2CC2)O[C@H]1CO the results were esBAF inh 0 and C2C12 statin 11.
O=C1CN(c2nc(-c3cccnc3)nc3scc(-c4ccccc4)c23)CCN1 was read as FXN GAA850 act 2, Wnt act 1 and MITF TRPM1 HTS -6.
O=c1oc(-c2cccs2)nc2sc3c(c12)CCCC3 was read as FXN GAA850 act -1, esBAF inh 26, C2C12 statin -39, Wnt act -4 and MITF TRPM1 HTS 6.
`Cc1ccc(C2=N/C(=C\c3c(C)nn(-c4ccccc4)c3N3CCCC3)C(=O)O2)cc1` gave FXN GAA850 act -1, esBAF inh 0, C2C12 statin -1, Wnt act -2 and MITF TRPM1 HTS 1.
`O=C(NN=C1CCCC1)c1ccccc1O` gave FXN GAA850 act 3, esBAF inh 75*, C2C12 statin -1 and Wnt act -1.
For C[C@H](CO)N1C[C@H](C)[C@@H](CN(C)S(=O)(=O)c2cn(C)cn2)Oc2ccc(NC(=O)CCCN(C)C)cc2C1=O the results were esBAF inh 3.
COc1cccc(S(=O)(=O)N[C@H]2CC[C@H](CCn3cc(-c4ccc(F)cc4)nn3)O[C@@H]2CO)c1 was read as esBAF inh -15 and C2C12 statin 2.
